The first experiment has as its system GSK3B.
`COc1cc(C=NNc2ncnc3c2cnn3-c2ccccc2)ccc1O` [GW513184X]: the Kinases covered result is “GSK3B”. On the same count and under the same terms, with `COc1ccc(CSc2nnc(-c3ccc4ncsc4c3)o2)cc1C(F)(F)F` [TPKI-91] the entry was “GSK3B”. On to `Cc1nnc(-c2ccc3occ(-c4ccc(S(C)=O)cc4)c3c2)[nH]1` (centres unmarked) [TPKI-85], for which the Kinases covered entry was “GSK3B”. Take `COc1ccc2c(-c3ccnc(Nc4cccc(OC(F)(F)F)c4)n3)cnn2n1` [GW810372X]: the Kinases covered entry is “GSK3B”.

As for `CCC(NN(C)C)=C1C(=O)Nc2ccc(C(C)=O)cc21` [BI00036838], the Kinases covered entry is recorded as “GSK3B”.

With `O=C(Nc1n[nH]c2nc(-c3ccc(O)cc3)c(Br)cc12)C1CC1` [SB-725317], the Kinases covered result is “GSK3B”.

Another experiment relates to IGF1R.
For the molecule `COc1cc(C)c(N(C)C(=O)CN(C)C)cc1Nc1nc(Nc2cccc(F)c2C(N)=O)c2cc[nH]c2n1` [GSK2219385], the Kinases covered entry was “IGF1R”. The same measure, in the same setting: the same measure for `COc1cc(N2CCN(C(C)C)CC2)ccc1Nc1nc(Nc2ccc(F)cc2C(=O)NC[C@@H](O)CO)c2cc[nH]c2n1` [GSK1392956A]: “IGF1R”; for `CCc1cc(Nc2nccc(-c3c(-c4ccc(OC)c(C(=O)Nc5c(F)cccc5F)c4)nc4ccccn34)n2)c(OC)cc1N1CCC(N2CCN(S(C)(=O)=O)CC2)CC1` [GSK1904529]: “IGF1R”; for `CNC(=O)c1c(F)cccc1Nc1nc(Nc2cc3c(cc2OC)CCN3C(=O)CN(C)C)nc2[nH]ccc12` [GSK1838705]: “IGF1R”. The same measure, in the same setting: the same measure for `CN(C)C/C=C/C(=O)Nc1ccc(C(=O)Nc2cccc(Nc3ncc(Cl)c(-c4c[nH]c5ccccc45)n3)c2)cc1` [THZ1]: “IGF1R”.

These data come from article PMC7826789 (International Journal of Molecular Sciences, 2021).
